From PubChem BioAssay (NCI) come the findings set out here.

About 83,000 compounds went through this panel and 20% of them were active in at least one assay; those are over-represented in the sample as a whole.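 Activity criterion: percent growth below 10, measured after cells in 96-well plates were exposed to a single compound concentration for 48 hours.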 Unmarked numbers belong to inactive results. Calls of active or inactive are those of the source.

For the assay, the system named is RPMI-8226 leukemia. Nature of the assay: NCI-60 one-dose screen, 48 h (100 = growth as untreated, 0 = no growth, -100 = all killed). The following applies: 10 µM unless noted.
`N/C(=N\C(N)=N\c1nc2ccccc2s1)c1cccc(Cl)c1`: the growth was 80.8%. Take `CCOC(=O)[C@@H](C)C[C@H](Cc1ccccc1)NC(=O)c1csc([C@@H](C[C@H](C(C)C)N(C)C(=O)[C@@H](NC(=O)[C@H]2C[C@H](O[Si](C)(C)C(C)(C)C)CCN2C)C(C)C)OC(C)=O)n1`: the growth was -32.7% [9.25 µM] (active). In the case of `COC(=O)/C=C1\S/C(=N\NC(=O)c2cc3ccc2/C=C\c2ccc(cc2)/C=C\3)N(c2ccccc2)C1=O` it was -20.9% (active); in that of `NNC(=O)c1ccc(-n2nc(-c3ccccc3)c3ccccc32)cc1`, 86.4%. As to `NC(=NCCCOc1ccc(F)cc1)Nc1ccc(I)cc1`, the growth was 64.8%.

In the case of `N#CC1C(C#N)C(C(=O)c2ccc(Br)cc2)N2c3ccccc3C=CC12` (centres undefined), the growth is 94.1%. Consider `CCN1C(=O)/C(=C/C(=O)OC)S/C1=N\NC(=O)c1cc2ccc1/C=C\c1ccc(cc1)/C=C\2`, for which the growth was -14.3% (active). In the case of `COc1ccccc1/C=C1\Oc2cc(OCCN3CCCC3)ccc2C1=O` it was 82.2%; in that of `Cc1cc2nc3c4ccc(Br)cc4n(CCN(C)C)c3nc2cc1C`, -30.4% (active). For `C/C(=N\Nc1cc(C)nc2ccc(Br)cc12)c1ccc([N+](=O)[O-])cc1`, the growth was 27.5%. With `COc1cc(C2C3CC4CCCC[C@H]4N3[C@@]3(C(=O)Nc4cc(Cl)ccc43)C2C(=O)c2nc3ccccc3[nH]2)cc(OC)c1OC` (some centres undefined), the growth is 23.6%. The result for `O=C1OC(Cc2ccccc2)C1c1ccccc1` (centres undefined) reads 109%; that for `CC(Oc1ccc(C(=O)O)cc1C(F)(F)F)c1ccc(Oc2ccccc2)cn1` (centres undefined), 99.9%; that for `CC(Sc1nc2ccccc2c(=O)n1CCc1ccc(S(N)(=O)=O)cc1)C(=O)Nc1ccc(Cl)cc1` (centres undefined), 65.9%. As to `CC1=CCC(OC(=O)C(C)(O)CCC(O)(C(=O)OC2(C)C=CC(O)(C(C)C)CC2)C(C)C)(C(C)C)CC1` (centres undefined), the growth was 107%. Consider `ClC1=C(Br)C(Br)(Br)C(=C(Br)Br)C1(Br)Br`, for which the growth is 73.1%.

`C=C1C(=O)O[C@H]2[C@H]1CC/C(CNC(=O)C(C)c1ccc(CC(C)C)cc1)=C\CC[C@@]1(C)O[C@@H]21` (some centres undefined): the growth was -21% (active).

Consider `CCCCCN1C=C/C(=C\C(=O)N2CCCc3ccccc32)c2ccccc21`, for which the growth was 43.9%. The result for `N#Cc1cc(-c2nc3ccccc3s2)c(=O)n(NS(=O)(=O)c2ccccc2)c1N` reads 103%; that for `CCCOc1ccc(/C=N/Nc2cc(C)nc3ccc(Cl)cc23)cc1`, -20.2% (active); that for `Cc1cccc(NC(=O)Nc2ccc(-n3cnc4cc(-c5ccc(O)cc5)ccc43)cc2)c1`, 12.4%. Take `O=c1c2c(c(=O)n1O)c1c3ccc[nH]c3nc1c1nc3[nH]cccc3c12`: the growth is 93.9%. Consider `O=C(CNCCN1CCOCC1)N1c2cccc3cccc(c23)N(C(=O)CNCCN2CCOCC2)C1c1cn(-c2ccccc2)nc1-c1cccc([N+](=O)[O-])c1`, for which the growth is 44.8%. As for `O=Cc1cc2ccccc2nc1Oc1ccc(C(F)(F)F)cc1`, the growth was 33%.

Take `COc1ccc(C(=O)/C=C/c2cc3ccccc3n3nnnc23)cc1`: the growth is 98.7%. With `CN1CCN(C(=O)[C@]23CCC(C)(C)C[C@H]2C2=CC[C@@H]4[C@@]5(C)C/C(=C/c6cccnc6)C(=O)C(C)(C)[C@@H]5CC[C@@]4(C)[C@]2(C)CC3)CC1`, the growth was 19.1%. Consider `CCN(CC)c1ccc(/C=N/NC(=O)CSc2nc3ccccc3c(=O)n2CCc2ccc(S(N)(=O)=O)cc2)c(O)c1`, for which the growth is -31.5% (active). In the case of `CCCCCCNC(=O)Nc1ccc2cc3ccc(NC(=O)NCCCCCC)cc3nc2c1` it was 0.729% (active). Consider `CCNC(=O)Oc1ccc(/C(=C(\C)c2ccccc2)c2ccc(OCCN(CC)CC)cc2)cc1`, for which the growth was 74.6%. On to `CC/C(=C\c1ccc(OC)cc1)C(=O)c1ccc(OC)cc1`, for which the growth was 32.2%. For the compound `CCc1ccc(CNc2ccc(N3CCOCC3)c(C(=O)O)c2)cc1`, the growth was 109%. The result for `Cc1ccc(NS(=O)(=O)c2ccc(-c3cnc(C4CC4)o3)cc2)cc1C(F)(F)F` reads 55.2%.

With `C/C(=N\NC(=O)CSc1nc2ccccc2c(=O)n1CCc1ccc(S(N)(=O)=O)cc1)c1ccccn1`, the growth is 30.9%. On to `C=C(CBr)[C@@H]1CC[C@]2(COC(C)=O)CC[C@]3(C)[C@H](CC[C@@H]4[C@@]5(C)CCCNC(C)(C)[C@@H]5CC[C@]43C)[C@@H]12`, for which the growth was 7.96% (active).
